Assay results reported in PubChem BioAssay (NCI).
The panel holds about 83,000 compounds, 20% with a hit somewhere; the sample as a whole holds those more often.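 For each line, cells grew in 96-well plates with the test compound present at a single concentration for 48 hours.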 A number with no mark means an inactive call. Active and inactive are the calls of the source. The calls were made as follows: active = growth percent below 10; inactive = the rest.

Key:
Test in all cases: NCI-60 one-dose screen, 48 h (100 = growth as untreated, 0 = no growth, -100 = all killed)
Settings in all cases: 10 µM unless noted
[1] = tested on: EKVX NSCLC
[2] = tested on: SN12C renal
[3] = tested on: UO-31 renal
[4] = tested on: CAKI-1 renal
[5] = tested on: A498 renal
[6] = tested on: CCRF-CEM leukemia
[7] = tested on: MOLT-4 leukemia
[8] = tested on: SR leukemia
[9] = tested on: RPMI-8226 leukemia
[10] = tested on: OVCAR-8 ovarian
[11] = tested on: OVCAR-5 ovarian
[12] = tested on: OVCAR-4 ovarian
[13] = tested on: IGROV1 ovarian
[14] = tested on: OVCAR-3 ovarian
[15] = tested on: HS 578T breast
[16] = tested on: NCI/ADR-RES ovarian
[17] = tested on: T-47D breast
[18] = tested on: SK-OV-3 ovarian
[19] = tested on: ACHN renal

SMILES	growth [1]	growth [2] [%]	growth [3]	growth [4]	growth [5] [%]	growth [6]	growth [7]	growth [8]	growth [9]	growth [10] [%]	growth [11] [%]	growth [12] [%]	growth [13]	growth [14]	growth [15]	growth [16]	growth [17]	growth [18]	growth [19] [%]
CC(=O)Oc1ccccc1C(=O)Nc1ccc(C(=O)/C=C/c2cccs2)cc1	103%	104	105%	96.2%	80.7	99.7%	104%	93.9%	96.2%	107	109	104	116%	122%	120%	106%	100%		
CSCCC(C(=O)O)N1C(=O)/C(=C/c2ccc(O)c(O)c2)SC1=S (stereo not drawn)	96.2%	99.2	89.3%	95.6%	85.3	105%	108%	103%	110%	108	94.6	101	98.9%	111%	104%	108%	95.1%	110%	
CN(C)S(=O)(=O)c1oc(-c2ccccc2)nc1C#N	78.3%	72.4	-51% (active)	53.7%	65.6	1.79% (active)	-13.1% (active)	-19.7% (active)	76%	94.4	100	99.7	38.8%	62.4%	107%	107%	59.6%	136%	
COc1ccc(C(=O)/C=C/c2ccc(OCc3ccc(Cl)cc3)c(OC)c2)cc1OC	62.2%	76.6	54.1%			22.5%	38.6%	7.68% (active)	-2.25% (active)	58.4	100	68.6	73.5%	78.5%	82%	55.2%	50.6%		73.4
CN(C)CCCOc1c2ccc(Cl)cc2nc2c1oc1ccc(Cl)cc12	31.8%	21.4	2.96% (active)	-12.1% (active)			1.92% (active)	-31.1% (active)	-20.8% (active)	26.7	21.3	50.6	6.89% (active)	45.4%	26.3%	-20.8% (active)	58.7%	41.4%	
Clc1ccc2c(NCCCN3CCOCC3)c3oc4ccccc4c3nc2c1	62.6%	29.9	40.1%		33.7	32.8%	10.6%	8.11% (active)	23.2%	32.5	39.6	64.8	25.8%	74.2%	58.2%	44.2%	76.5%	97.6%	19.3
CC(C)(O)c1cncc(-c2ccc3ncnc(N4CCc5cc(F)c(Cl)cc54)c3c2)c1	-2.39% (active)	18.6	6.25% (active)			22.2%	0.627% (active)	18%	6.02% (active)	25.9	25.9	20.2	-35.7% (active)	5.16% (active)	-8.48% (active)	31.1%	4.63% (active)	1.96% (active)	11.3
O=C(CCCN1C(=O)/C(=C/c2ccccc2F)SC1=S)N1CCOCC1	89.5%	87.6	72.2%		82.8	71.6%	91.3%	68%	75.1%	99	94.5	88.4	84.4%	112%	99.4%	104%	45.6%	114%	78.1
